In the library only some 2.9% were active in any assay of this set; here they are far more common.
TSG101-PTAP inh = qHTS Assay for Iinhibitors of HIV-1 Budding by Blocking the Interaction of PTAP/TSG101. 340,000 tested, under 10 active. AID 493005, 2010. Potency, µM (doses to about 115 µM), for the others: top-dose activity change, negative = inhibition, actives largely listed as inhibitors. Fluorescence polarization, FITC-PTAP peptide / Tsg101 binding; active means well fitted inhibition curve with a large enough effect in the main read-out, with a control signal flat, not every such curve was filed as active; inconclusive means small, poorly fitted or top-dose-only effect, or effect the other way, or a change in a side signal; inactive means no such curve, though single readings can be large or run the other way; further: potency means the concentration at half of the fitted maximal effect; % of control where 0% means no effect
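FP read-out: FITC-PTAP peptide, 50 nM final, binding Tsg101 binding domain, 10 uM final; 20 min, r.t.; 10 mM HEPES pH 7.5, 0.15 M NaCl, 0.01% Tween 20, 3 mM EDTA, 0.1 mM TCEP.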
DRD3 antagonist = qHTS of D3 Dopamine Receptor Antagonist: qHTS; D(3) dopamine receptor (Homo sapiens), P35462; D3R cells, DiscoveRx beta-arrestin luminescence, antagonist mode; stronger effect = lower value; max response, negative = inhibition, %; hit rate 2.5% among 360,000; AID 652054, 2013; in the data active means max response below about -50%; inconclusive means no clear call, values can overlap the other calls; further: on the % scale 0 is the no-effect control and ±100 the full control effect
Target sequence (P35462 whole entry, looked up): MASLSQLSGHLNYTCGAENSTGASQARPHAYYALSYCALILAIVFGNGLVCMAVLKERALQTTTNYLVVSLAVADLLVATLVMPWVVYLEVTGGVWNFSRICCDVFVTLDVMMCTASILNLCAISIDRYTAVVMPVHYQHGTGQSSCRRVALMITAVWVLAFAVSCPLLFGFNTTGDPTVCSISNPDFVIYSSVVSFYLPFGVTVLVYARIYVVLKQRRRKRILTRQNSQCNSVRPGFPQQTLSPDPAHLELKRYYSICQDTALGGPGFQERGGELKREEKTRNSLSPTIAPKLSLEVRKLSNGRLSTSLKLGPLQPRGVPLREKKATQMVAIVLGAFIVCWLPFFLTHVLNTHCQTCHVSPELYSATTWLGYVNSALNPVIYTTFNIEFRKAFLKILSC
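Cells expressing the human receptor were seeded at 1500 cells/well, incubated overnight at 37 degrees C in 5% CO2, then exposed to library compounds with dopamine controls for 90 minutes at 37 degrees C before luminescent detection.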
Rango complex inh = qHTS Assay for Inhibitors of Rango (Ran-regulated importin-beta cargo) - Importin beta complex formation; Importin subunit beta-1 (Homo sapiens), Q14974; Rango CFP/YFP FRET sensor + importin beta, 45 min; Potency, µM (top dose mostly 92.2 µM), inactives show at the top dose inhibition of complex formation; hit rate 0.031% among 340,000;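 further: potency means the concentration at half of the fitted maximal effect; 0% = DMSO wells and 100% = buffer wells lacking importin beta; nearly all actives have a fitted effect of over 15% in size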
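Inhibition scored from the CFP 486 nm/YFP 530 nm FRET ratio 45 min after adding 0.125 microM importin beta to 50 nM Rango biosensor preincubated 5 min with compound (room temperature, PBS with DTT, Tween-20, BSA). No-importin wells as positive control.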
Mm-Cpn inhibitor = Inhibitors of TCP-1 ring complex (TRiC) of Methanococcus maripaludis (MmCpn): qHTS | Potency, µM (titrated, usually from 76.9 µM), for inactives: at the highest dose activity, negative = inhibition, actives largely listed as inhibitors | purified Mm-Cpn ATPase, ADP Transcreener TR-FRET | hit rate 0.031% among 330,000; active means well fitted inhibition curve with a large enough effect; inconclusive means small, poorly fitted or top-dose-only effect; further: potency means the concentration at half of the fitted maximal effect; on the % scale 0 is the no-effect control and ±100 the full control effect; nearly all actives have a fitted effect of over 80% in size
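Eu-cryptate anti-ADP/ADP-d2 competition gives a ratio inversely related to ADP. Enzyme at 25 nM was pre-exposed to compound for 10 min, then given 10 uM ATP for 30 min, 37°C throughout.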
DRD3 agonist = qHTS of D3 Dopamine Receptor Agonist: qHTS | D3R DiscoveRx beta-arrestin cells, luminescence, 90 min | max activation, % | hit rate 0.58% among 410,000 | AID 652048, 2013; in the data active means max activation above about 30%; further: 0% is about no effect
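Agonist-mode cell screen: cells plated at 1500/well and incubated overnight at 37 °C, then exposed to library compounds for 90 min at 37 °C. Detection reagent was added for 30–60 min at room temperature, and luminescence was read.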
Rango dissoc inh = qHTS Assay for Inhibitors of RanGTP induced Rango (Ran-regulated importin-beta cargo) - Importin beta complex dissociation | Snurportin-1 (Homo sapiens) + GTP-binding nuclear protein Ran (Homo sapiens) + Importin … | Biochemical FRET Rango-importin beta, RanGTP-induced dissociation | Potency, µM (highest dose often 46.1 µM), without a hit: at the top dose activity change, negative = inhibition | hit rate 0.071% among 340,000; further: potency means the concentration at half of the fitted maximal effect; % of control where 0% means no effect; nearly all actives have a fitted effect of over 45% in size
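Two FRET readings bracket the reaction: one 5 min after compound meets Rango–importin beta, another 45 min after RanGTP-RCC1 (0.6 uM Ran, 0.2 uM RCC1, 2 mM GTP) is added. Only the second defines inhibition.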
Numbers without * were called inactive; u = inconclusive; x = no result given. Unless noted, the call rests on the fitted dose curve.

SMILES	TSG101-PTAP inh	DRD3 antagonist	Rango complex inh	Mm-Cpn inhibitor	DRD3 agonist	Rango dissoc inh
CNC(=O)c1ccsc1NC(=O)c1ccc(S(=O)(=O)N2CCCc3ccccc32)cc1	2%	-1	u	28µM*	3	5%
Cc1ccc(SCC(=O)Nc2ccc(S(=O)(=O)Nc3ncccn3)cc2)cc1	-4%	-1	0%	0%	-5	-16%
CCCN(CCC)C(=O)Cn1c(=O)n(Cc2ccc(C(=O)NCCc3ccc(OC)c(OC)c3)cc2)c(=O)c2ccccc21	x	x	x	x	-15	x
O=C(C1CCCN(Cc2cccc(F)c2)C1)N1CCCCC1 (stereo not given)	0%	-73*	2%	0%	-8	0%
COc1ccc(C(=O)CCN2CCc3cc(OC)c(OC)cc3C2)cc1	0%	-59*	-1%	-3%	-19	0%
Cc1ccc(C(c2ccc(C)o2)c2cccc([N+](=O)[O-])c2O)o1	-5%	-73*	-7%	1%	-2	0%
NC(N)=N/N=C/c1cccc([N+](=O)[O-])c1O	-2%	-15	3%	-4%	-14	-4%
Clc1ccc(OCCNCCc2ccccc2)cc1	0%	-59*	5%	3%	11	-5%
COc1cccc(C(C(=O)NC2CCCC2)N(Cc2ccco2)C(=O)c2ccco2)c1OC (stereo not given)	-5%	-65*	2%	3%	0	u
O=C1CC(c2ccccc2)CC(O)=C1C=NCc1ccco1 (stereo not given)	-11%	-57*	0%	2%	-20	-7%
Cc1cc(C(=O)COC(=O)c2ccc[nH]c2=O)c(C)n1C1CC1	-3%	8	0%	2%	33*	-4%
Cc1ccc(-c2csc3ncnc(SCC(N)=O)c23)cc1	-2%	20	1%	-5%	1	1%
CCC(=O)NNc1ncnc2c1cnn2-c1ccc(C)c(Cl)c1	x	x	x	x	-11	x
COc1ccc(Nc2cc(C)c3cc(NC(=O)Cc4ccc(Cl)cc4)ccc3n2)cc1	x	x	x	x	13	x
CCOCCCN1C(=O)c2ccccc2CC1(C)C(=O)NC1CCCCC1 (stereo not given)	x	x	x	x	8	x
Cc1ccc(S(=O)(=O)Nc2ccc(NC(=O)CN3CCCCC3)cc2)cc1	-3%	-60*	-1%	0%	-10	-9%
C=C(C)COc1ccc2c(C)c(CC(=O)N3C[C@H]4C[C@@H](C3)c3cccc(=O)n3C4)c(=O)oc2c1	0%	-24	0%	-2%	-7	-6%
CC(=O)N(/N=C1\Sc2ccccc2C1=O)c1ccccc1	-5%	-59*	-3%	0%	-2	-1%
CCc1ccc(CN2CCC(CO)(CC3CCCCO3)CC2)o1 (stereo not given)	-3%	u	1%	-1%	-30	0%
CCCCC(=O)Nc1cccc(NC(=O)CC)c1	-6%	11	-1%	-1%	1	7%
COc1cc(S(=O)(=O)n2ccnc2C(C)C)ccc1Br	x	x	x	x	0	x
Cc1ccc(CN2CCC(CO)(CC3CCCCO3)CC2)o1 (stereo not given)	0%	-63*	-1%	2%	-13	-7%
